Assay outcomes deposited in PubChem BioAssay by several laboratories.
CHT PAM: CHT positive allosteric modulators, primary screen, cell-based, membrane potential dye, choline EC20; High affinity choline transporter 1 (Homo sapiens), Q9GZV3; CHT-expressing cells; hits give high values; LV-AA mutant CHT in HEK293 cells; B-score at 10 µM; 310,000 compounds, 0.49% hits;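 active = initial fluorescence not abnormally high and integrated response B-score, plate-corrected, over 3 SD above library mean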
AI-2 QS mod: Vibrio harveyi AI-2 quorum sensing modulators, primary screen, JMH597 strain, luminescence/OD600 ratio | 300,000 compounds, 0.4% hits | activity change, % at 7.5 µM | Vibrio harveyi JMH597 AI-2 luminescence/OD600 ratio, 9 h; hits give low values; strain lacks LuxN and CqsS sensors; 0 = neutral-control median; in the data active = activity change below about -75%, passing the limit was not always enough;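 note: luminescence divided by OD600 gain over 9 h not by final OD600 alone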
ALR inh: inhibitors of human ALR sulfhydryl oxidase, primary screen, biochemical, H2O2 detection, HRP-luminol luminescence, single point; purified ALR, DTT oxidation; inhibition, % (no concentration beside the values); 290,000 compounds, 3.8% hits;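 active = mean replicate inhibition above about 79%, with every replicate also reaching it, limit read from the data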
CHT inh: inhibitors of human choline transporter CHT. High affinity choline transporter 1 (Homo sapiens), Q9GZV3. CHT-expressing cells, membrane potential dye, choline response; hits give low values. B-score at 10 µM. 310,000 compounds, 0.86% hits;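 active = B-score over 3 SD under the library average, and starting fluorescence ratio not unusually high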;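 note: choline stimulus applied at its EC90 after an EC20 pre-addition; B-score computed on integrated fluorescence ratio after choline addition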
PREPL inhibitor: PREPL enzyme inhibitors, primary screen, biochemical, fluorescence polarization; Prolyl endopeptidase-like (Homo sapiens), Q4J6C6; recombinant PREPL, fluorescence polarization activity-based probe; inhibition, % at 5.96 µM; 320,000 compounds, 0.68% hits; AID 2751, 2010;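 note: 0% = enzyme with DMSO and 100% = wells lacking enzyme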
PREPL inh cf: human PREPL enzyme inhibitors, confirmation, biochemical, fluorescence polarization; shares compounds with PREPL inhibitor; recombinant PREPL, fluorescence polarization activity probe; inhibition, % at 5.96 µM; 2,000 compounds, 67% hits;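 note: 0% = protein with DMSO and 100% = wells lacking protein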
Numbers without * were called inactive; i = inactive; x = not tested or not shown. Most compounds without a hit are left out; they make up all but 5% or so of the library. Cut-off read from the data, not from the text of the source, unless noted: active = inhibition above about 43%; inactive = the rest.

SMILES	CHT PAM	AI-2 QS mod	ALR inh	CHT inh	PREPL inhibitor	PREPL inh cf
COc1ccc(-c2nc(CSCC(=O)N3CCN(C4CCCCC4)CC3)c(C)o2)cc1OC	i	12.9	x	i	-3.5	x
CCOc1ccc(Br)cc1CNCc1cccnc1	i	13.0	-1.0	i	x	x
COCCCNC(=O)/C(C#N)=C/c1c(N2CCN(c3ccc(OC)cc3)CC2)nc2c(C)cccn2c1=O	i	5.3	3.8	i	50.7*	51.8*
COc1ccccc1OCC(=O)N1CCCC(Nc2ccc(F)c(F)c2)C1 (stereo unspecified)	i	15.0	40.7	i	-2.0	x
C#CCOCCOCCOCCNc1nc(N2CCN(C(=O)C(Cc3cc4ccccc4[nH]3)n3cc(C(N)C(C)CC)nn3)CC2)nc(N2CCN(C(=O)C(Cc3cc4ccccc4[nH]3)n3cc(C(N)C(C)CC)nn3)CC2)n1 (stereo unspecified)	i	21.1	x	i	49.5*	62.0*
COc1cc(CNc2ccc(N3CCN(C(C)=O)CC3)cc2)ccc1OCc1ccc(F)cc1	i	10.0	99.1*	i	45.1*	39.6
CN1CCN(CCCNC(=O)c2ccc3c(c2)N(Cc2ccc(F)cc2)CCS3)CC1	i	x	98.9*	i	44.2*	35.9
O=C1N[C@@H](Cc2ccccc2)COC(=O)[C@@H](Cc2ccc(F)cc2)CC/C=C/C[C@@H]1CC(=O)N(CCO)Cc1ccccc1	x	x	-0.6	x	44.0*	43.3*
CC(C)n1cnc2c(N(C)c3ccccc3)nc(N(CCN(C)C)Cc3ccccc3)nc21	i	23.5	-1.4	i	52.0*	47.6*
Cc1ccc(C)c(CN2CCN(c3ncccn3)CC2)c1	i	20.6	x	i	-0.3	x
Cc1cc(C)cc(COc2ccc3c(C)c(CC(=O)O)c(=O)oc3c2C)c1	i	47.7	5.6	i	0.1	x
COc1ccc(C2C(C(C)=O)=C(O)C(=O)N2c2ccc(F)cc2)cc1 (stereo unspecified)	i	13.7	0.2	i	-3.0	x
O=C(Nc1nc2c(F)cc(F)cc2s1)C1CC(=O)N(Cc2ccco2)C1 (stereo unspecified)	i	29.4	1.9	i	20.6	x
CCN1CCN(c2cc(C)c3cc(NC(=O)c4ccc5c(c4)OCO5)ccc3n2)CC1	i	20.3	84.4*	i	44.0*	19.5
CC1CCC(NC(=O)c2cc(S(=O)(=O)N(C)C)ccc2N2CCCC2)CC1 (stereo unspecified)	i	11.5	-9.3	i	4.6	x
O=C1COc2ccc(C(=O)COC(=O)CCSc3ccc(Cl)cc3)cc2N1	i	-1.1	-1.7	i	-4.5	x
CC(C)(C)[C@@H]1COC(=O)[C@H](Cc2ccc(F)cc2)CC/C=C\C[C@@H](CC(=O)N(CCO)Cc2ccccc2)C(=O)N1	x	x	3.2	x	47.3*	50.7*
CC(C)(C)c1ccc(CS(=O)CC(O)CO)cc1 (stereo unspecified)	i	6.5	-1.2	i	-1.7	x
COc1ccc(C(=O)Nc2ccc3nc(N4CCN(C)CC4)cc(C)c3c2)c(OC)c1	i	0.6	0.0	i	48.4*	42.8
COC(=O)c1ccc(C(=O)N2CCCC(N3CCN(c4ccc(F)cc4)CC3)C2)nc1 (stereo unspecified)	i	17.1	36.0	i	17.3	x
Cc1ccc(-n2cccn2)c(CN2CCCC(C(=O)c3sccc3C)C2)c1 (stereo unspecified)	i	36.8	x	i	-1.4	x
Cc1cc(N2CCN(C)CC2)nc2ccc(NC(=S)N3CCN(c4cccc(Cl)c4)CC3)cc12	i	29.8	x	i	47.1*	32.7
COc1ccc(NC(=S)N2CCN(c3ccc([N+](=O)[O-])cc3)CC2)cc1OC	i	4.7	-19.3	i	46.5*	49.3*
CCN1CCN(Cc2ccc(NC(=O)c3cc(NC(=O)c4cnnc5ccccc45)cc(OC)c3)cc2C(F)(F)F)CC1	i	-3.2	-9.7	i	-0.3	x
Cc1cccc(/C=N/Nc2ccc3ccccc3n2)c1	i	6.8	x	i	26.5	x
